Reference: PubChem BioAssay (Tox21)
Results filed as inconclusive are left out. Where a call stands in place of a potency, no number is given. The source made the active and inactive calls. Calls come from the whole dose curve; as a rule, active = well fitted cell-killing curve with a large enough effect in the repeat runs; inconclusive = weak or mixed curves, or effect the other way; inactive = no such curve, though single readings can be large or run the other way.

Assay: qHTS assay to identify small molecule agonists of the estrogen receptor alpha (ER-alpha) signaling pathway in the presence of an antagonist - cell viability counter screen (AID 1259386);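 note: cells exposed to compounds for 22 h at 37 °C before the viability read; nearly all actives have a fitted effect of over 30% in size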
Conditions: VM7Luc4E2 viability, CellTiter-Fluor fluorescence, 22 h; series mostly up to 92.4 µM
Description: National Center for Advancing Translational Sciences [NCATS]
NIH Chemical Genomics Center [NCGC]
U.S. Environmental Protection Agency [EPA]
National Institutes of Environmental Health Sciences [NIEHS]
National Toxicology Program [NTP]
U.S. Food and Drug Administration [FDA]
Estrogen receptor (ER), a member of nuclear hormone receptor plays an important role in development, metabolic homeostasis and reproduction. Two subtypes of ER, ER-alpha and ER-beta, have similar expression patterns with some uniqueness in both types. Endocrine disrupting chemicals (EDCs) and their interactions with steroid hormone receptors like ER causes disruption of normal endocrine function. Therefore, it is important to understand the effect of environmental chemicals in ER signaling pathway. For identifying ER agonists, VM7Luc4E2 cell line has been used in the current assay.
VM7Luc4E2 cell line (provided by Denison MS, University of California) endogenously expresses full-length ER-alpha and is stably transfected with a plasmid containing four estrogen responsive elements (ERE) upstream of a luciferase reporter gene. This current screening for measuring luciferase reporter gene activity using VM7Luc4E2 cells against Tox21 10K library collection is a confirmation study on agonist mode screening in presence of ER-antagonist (ICI-182,780) at 10.0nM final concentration. The cytotoxicity of the compounds was tested in parallel by measuring the cell viability using CellTiter-Fluor assay system (Promega, Madison, WI) in the same wells.
Tox21 Assay Protocol Summary:
VM7Luc4E2 cells were cultured in phenol red free assay medium containing 10% charcoal stripped FBS for 5 days prior to the assay. The cells were dispensed at 4,000 cells in 4uL of assay medium per well into white wall/solid-bottom 1536-well plates (Corning Life Sciences, Corning, NY) using a Multidrop Combi (Thermo Fisher Scientific Inc., Waltham, MA) dispenser. After the assay plates were incubated at 37C and 5% CO2 for 24hr, 1uL of 10.0nM (final concentration) ICI-182,780 or assay buffer was added using two separate tips of Flying Reagent Dispenser (FRD, Aurora Discovery, San Diego, CA). Then 23nL of compounds dissolved in DMSO at 15 concentrations and positive controls or DMSO only was transferred to the assay plates by a Pintool station (Wako, San Diego, CA). The assay plates were incubated at 37C and 5% CO2 for 22hr. After 21hr incubation at 37C, 1uL/well CellTiter-Fluor reagent (Promega Corporation, Madison, WI) was added to each well using FRD and after 1hr incubation at 37C and 5% CO2, the fluorescence signal was measured on ViewLux plate reader (PerkinElmer, Shelton, CT).
Potency is the fitted concentration of half-maximal effect.

SMILES | Potency
CCOC(=O)OCC | inactive
CCCCCCCCSCCO | inactive
CCN(CC)CCNC(=O)c1ccc(NC(C)=O)cc1 | inactive
Cc1ccnc2ccccc12 | inactive
O=C(O)c1cccnc1C(=O)O | inactive
ON(Cc1ccccc1)Cc1ccccc1 | inactive
CCCCCCCCCOC(C)=O | inactive
CCCCCCCC/C=C\CCCCCCCC(=O)OC(CO)CO | inactive
C=CCNc1nc(NCC=C)nc(N2CCN(C(c3ccc(F)cc3)c3ccc(F)cc3)CC2)n1 | inactive
CC(C)OCC1CO1 (stereo not given) | inactive
CC(C)CCCCCCOC(=O)CCCCC(=O)OCCCCCCC(C)C | inactive
C/C(=N/NC(=O)c1ccncc1)C(=O)O | inactive
CCOC(=O)/C=C/C(=O)O | inactive
CN1C(=O)CC(C)(c2ccccc2)C1=O (stereo not given) | inactive
COc1cc2ncnc(Nc3ccc(F)c(Cl)c3)c2cc1OCCCN1CCOCC1 | inactive
C[C@@H]1C[C@H]2[C@@H]3CCC4=CC(=O)C=C[C@]4(C)[C@@]3(F)[C@@H](O)C[C@]2(C)[C@@]1(O)C(=O)CO | inactive
CC(C)=CC=O | inactive
C[N+]1(C)CCC(=C(c2ccccc2)c2ccccc2)CC1 | inactive
Cc1cc(S(=O)(=O)O)ccc1N=Nc1c(O)ccc2ccccc12 | 27.3 µM (active)
O=C(/C=C/c1ccccc1)OCCCc1ccccc1 | inactive

SMILES | Potency
CC(COc1ccc(C(C)(C)C)cc1)OS(=O)OCCCl (stereo not given) | inactive
O=S(=O)(c1ccccc1)c1ccc(Cl)cc1 | inactive
COC(=O)Nc1nc2ccc(C(=O)c3cccs3)cc2[nH]1 | inactive
Cc1ccc(/C=N/n2c(-c3ccccc3)csc2=S)cc1 | inactive
COCC(O)CO (stereo not given) | inactive
CCCCC(=O)O[C@]1(C(=O)CO)[C@@H](C)C[C@H]2[C@@H]3CCC4=CC(=O)C=C[C@]4(C)[C@@]3(F)[C@@H](O)C[C@@]21C | inactive
O=C1NCCN1 | inactive
O=C(N/N=C/c1ccc([N+](=O)[O-])o1)c1ccc(O)cc1 | 29.8 µM (active)
O=[N+]([O-])c1cccc(S(=O)(=O)NCCNS(=O)(=O)c2cccc([N+](=O)[O-])c2)c1 | inactive
Cc1ccccc1N1C(=O)c2cc(S(N)(=O)=O)c(Cl)cc2NC1C (stereo not given) | inactive
C[C@@H]1C[C@H]2[C@@H]3CCC4=CC(=O)C=C[C@]4(C)[C@@]3(F)[C@@H](O)C[C@]2(C)[C@H]1C(=O)CO | inactive
C=CC(=C)CCCC(C)(C)OC(C)=O | inactive
CCC(=O)OC/C=C/c1ccccc1 | inactive
CCCCC(CC)CNCC(CC)CCCC (stereo not given) | inactive
CC(C)CCCC(=O)O | inactive
COc1ccc(CCC(=O)c2c(O)cc(O[C@@H]3O[C@H](CO)[C@@H](O)[C@H](O)[C@H]3O[C@@H]3O[C@@H](C)[C@H](O)[C@@H](O)[C@H]3O)cc2O)cc1O | inactive
c1cnc2c(n1)CCCC2 | inactive
CC(N)CN (stereo not given) | inactive
O=C(CCCCCCCCC#CI)Oc1ccccc1 | inactive
CC(=O)Nc1ccc(N)cc1 | inactive
